# According to PubChem BioAssay (Tox21):
# “And” between values parts separate entries of the source, which are not always exact repeats. Equal values may be shown once. Inconclusive results are not listed. Entries that show only a call come without a potency. The source holds several records for some structures; these can differ, active in one and inactive in another. The source made the active and inactive calls. Calls follow the shape of the dose curve; as a rule, active = well fitted cell-killing curve with a large enough effect in the repeat runs; inconclusive = weak or mixed curves, or effect the other way; inactive = flat fitted curve, though single readings scatter.
# Assay: qHTS RealTime-Glo MT Cell Viability Assay in HepG2 cells - 40 hour (AID 1224870); also: nearly all actives have a fitted effect of over 50% in size
# Settings: RealTime-Glo luminescence; series mostly up to 76.8 µM; activity change, negative = cytotoxic: at the top concentration
# Description: National Center for Advancing Translational Sciences [NCATS]
# NIH Chemical Genomics Center [NCGC]
# U.S. Environmental Protection Agency [EPA]
# National Institutes of Environmental Health Sciences [NIEHS]
# National Toxicology Program [NTP]
# U.S. Food and Drug Administration [FDA]
# Measure of cell viability is critical in the cell-base assay. Analysis of cell viability is necessary for the characterization of cell responses to cytotoxic drugs and environmental stress. A RealTime-Glo MT Cell Viability Assay to monitor cell viability in real time of continues cell culture during 40 hours of compound treatment was used to screen Tox21 10K library compounds in HepG2 cells. The RealTime-Glo MT Cell Viability Assay is a nonlytic, homogeneous, bioluminescent method to measure cell viability in real time using a simple, plate-based method. The assay involves adding NanoLuc luciferase and a cell-permeant prosubstrate to cells in culture. Viable cells reduce the proprietary prosubstrate to generate a substrate for NanoLuc luciferase. This substrate diffuses from cells into the surrounding culture medium, where it is rapidly used by the NanoLuc Enzyme to produce a luminescent signal. The signal correlates with the number of viable cells, making the assay well suited for cytotoxicity studies.
# Tox21 Assay Protocol Summary:
# The mixture of HepG2 cell suspension and reagents were dispensed at 600cells/6 ul/well in 1536-well tissue culture treated black solid bottom plates using a Multidrop dispenser. After the assay plates were incubated at a 37 C/5% CO2 incubator for 5 hours, 23 nL of compounds dissolved in DMSO, positive and negative controls was transferred to the assay plate by a pintool work station. The plates were incubated at 37 C for 40 hours. The luminescence intensity were measured at 0h, 8h, 16h, 24h, 32h and 40h time points using ViewLux plate reader during compound treatment.
# Potency is read from the fitted curve at half-maximal effect.
Structure (SMILES),Potency,"activity change, negative = cytotoxic"
CC1(C)Cc2cccc(O)c2O1,inactive,–
Cc1cc(Cl)ccc1N=CN(C)C,–,-2.27% (inactive)
O=NN(c1ccccc1)c1ccccc1,inactive,–
CC1CC(=O)O1 (stereo not given),inactive,–
CC(C)=CC1C(C(=O)OCc2cccc(Oc3ccccc3)c2)C1(C)C (stereo not given),inactive,–
CCOC(=O)c1ccccc1N,inactive,–
O=C1C(Cl)=C(Cl)C(=O)c2ccccc21,34.8 µM (active) and 17.4 µM (active),–
CCC[CH2][Sn]([Cl])([Cl])[CH2]CCC,198 nM (active) and 138 nM (active),–
Nc1ccc2ccccc2c1,inactive,–
C=CC(=O)OCC(CC)(COC(=O)C=C)COC(=O)C=C,35.6 µM (active) and 12.3 µM (active),–
CC(C)=CC1C(C(=O)OCN2C(=O)C3=C(CCCC3)C2=O)C1(C)C (stereo not given),inactive,–
CSc1nc(NC(C)C)nc(NC(C)C)n1,inactive,–
NN=C(N)N,inactive,–
Cl,inactive,–
CCOP(=O)(OCC)OCC,inactive,–
O=[N+]([O-])/N=C1\NCCN1Cc1ccc(Cl)nc1,inactive,–
ClCC(Cl)CCl,inactive,–
CNC(=S)S,inactive,–
CCCCCCCCCC(CC)c1ccc(S(=O)(=O)O)cc1 (stereo not given),inactive,–
COc1ccc(C=O)cc1OC,inactive,–

Structure (SMILES),Potency,"activity change, negative = cytotoxic"
OCCOCCO,inactive,–
Cc1ccc(N=CN(C)C=Nc2ccc(C)cc2C)c(C)c1,inactive,–
CCNCC,inactive,–
CCOS(=O)(=O)OCC,inactive,–
CCOP(=S)(OCC)SCSC(C)(C)C,inactive,–
ClC(Cl)=C(Cl)C(Cl)=C(Cl)Cl,inactive,–
OC(c1ccc(Cl)cc1)(c1cncnc1)c1ccccc1Cl (stereo not given),17.7 µM (active) and inactive,–
Clc1cccc(C(Cl)(Cl)Cl)n1,inactive,–
COc1ccc(O)c(C(C)(C)C)c1,inactive,–
Nc1ccc([N+](=O)[O-])cc1N,inactive,–
CC(C)(c1ccccc1)c1ccc(O)cc1,–,-3.4% (inactive)
O=C(O)c1nn(Cc2ccc(Cl)cc2Cl)c2ccccc12,inactive,–
Brc1ccc(Br)cc1,inactive,–
CCCCC(C#N)(Cn1cncn1)c1ccc(Cl)cc1 (stereo not given),inactive,–
Cc1cccc(N=Nc2ccc(N(C)C)cc2)c1,inactive,–
CCOP(=O)(O)OCC (tested in a mixture with another compound),inactive and 43.3 µM (active),–
Nc1ncn[nH]1,inactive,–
CCC/C=N/O,inactive,–
CCN(CC)C(=O)C(C)Oc1cccc2ccccc12 (stereo not given),inactive,–
O=P(OCCCl)(OCCCl)OCCCl,inactive,–
